Assay results from PubChem BioAssay AID1159580 (chemical genetic matrix, 2015).
Where “and” joins values, the source holds several entries; their conditions need not be identical. Equal entries are not always repeated. The whole screen tested about 5,500 compounds, of which about 2,000 (36%) were called active. Not shown: some 18% with an inconclusive outcome. No stated cut-off is given here; in the data, active means normalized growth mostly below about 0.91 (no sharp cut-off); inconclusive means no clear call, values can overlap the other calls; inactive means mostly above about 0.92. The list shows a part of the results.

Assay: chemical genetic growth profiling, strain panel (AID 1159580);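 further: tested at 20 µM; growth read once vehicle control cultures reached saturation at 30 °C; 1 = growth at the plate median or of vehicle wells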
Conditions: S. cerevisiae deletion strains, growth OD

Measured: normalized growth

O=C1C=C(O)c2ccccc2C1=O
inactive: locus YAL013W, strain DEP1, stronger effect = lower value 0.969 | locus YAL026C, strain drs2, stronger effect = lower value 0.938 | locus YAL030W, strain snc1, stronger effect = lower value 0.959 | locus YBL061C, strain skt5, stronger effect = lower value 0.956 | locus YBR009C, strain hhf1, stronger effect = lower value 0.948 | locus YBR021W, strain FUR4, stronger effect = lower value 1.05 | locus YBR023C, strain chs3, stronger effect = lower value 0.95 | locus YBR171W, strain sec66, stronger effect = lower value 0.952 | locus YBR229C, strain ROT2, stronger effect = lower value 0.979 | locus YBR231C, strain swc5, stronger effect = lower value 0.932 | locus YBR279W, strain paf1, stronger effect = lower value 0.953 | locus YCL011C, strain gbp2, stronger effect = lower value 0.925 | locus YCL016C, strain dcc1, stronger effect = lower value 0.95 | locus YCL029C, strain bik1, stronger effect = lower value 0.971 | locus YCL061C, strain MRC1, stronger effect = lower value 0.93 | locus YCL069W, strain vba3, stronger effect = lower value 0.963 | locus YCR088W, strain abp1, stronger effect = lower value 0.934 | locus YDL005C, strain med2, stronger effect = lower value 0.947 | locus YDL035C, strain GPR1, stronger effect = lower value 1.01 | locus YDL040C, strain nat1, stronger effect = lower value 0.966 | locus YDL074C, strain BRE1, stronger effect = lower value 1.03 | locus YDL101C, strain DUN1, stronger effect = lower value 0.971 | locus YDL134C, strain PPH21, stronger effect = lower value 0.968 | locus YDL185W, strain tfp1, stronger effect = lower value 0.907 | locus YDL192W, strain arf1, stronger effect = lower value 0.958 | locus YDR001C, strain nth1, stronger effect = lower value 0.944 | locus YDR069C, strain doa4, stronger effect = lower value 0.912 | locus YDR101C, strain arx1, stronger effect = lower value 0.978 | locus YDR150W, strain NUM1, stronger effect = lower value 0.972 | locus YDR162C, strain NBP2, stronger effect = lower value 0.882 | locus YDR195W, strain ref2 0.995 | locus YDR297W, strain sur2, stronger effect = lower value 0.931 | locus YDR318W, strain mcm21, stronger effect = lower value 0.928 | locus YDR335W, strain msn5, stronger effect = lower value 0.94 | locus YDR388W, stronger effect = lower value 0.966 | locus YDR392W, strain spt3, stronger effect = lower value 0.796 | locus YDR502C, strain sam2, stronger effect = lower value 0.941 | locus YEL003W, strain gim4, stronger effect = lower value 0.925 | locus YEL037C, strain rad23, stronger effect = lower value 0.944 | locus YEL061C, strain CIN8 (second series), stronger effect = lower value 0.948 | locus YEL061C, strain CIN8, stronger effect = lower value 0.966 | locus YER015W, strain faa2, stronger effect = lower value 0.94 | locus YER016W, strain bim1, stronger effect = lower value 0.957 | locus YER110C, stronger effect = lower value 0.955 | locus YER111C, strain swi4, stronger effect = lower value 0.965 | locus YER155C, strain BEM2 (second series), stronger effect = lower value 0.954 | locus YER155C, strain BEM2, stronger effect = lower value 0.957 | locus YER167W, strain BCK2, stronger effect = lower value 0.98 | locus YGL078C, strain dbp3, stronger effect = lower value 1.01 | locus YGL086W, strain mad1, stronger effect = lower value 0.976 | locus YGL167C, strain pmr1, stronger effect = lower value 0.948 | locus YGL173C, strain kem1, stronger effect = lower value 0.942 | locus YGL227W, strain vid30, stronger effect = lower value 0.977 | locus YGL240W, strain doc1, stronger effect = lower value 0.89 | locus YGL248W, strain PDE1, stronger effect = lower value 0.966 | locus YGL253W, strain hxk2, stronger effect = lower value 0.924 | locus YGR078C, strain PAC10, stronger effect = lower value 0.963 | locus YGR135W, strain pre9, stronger effect = lower value 0.973 | locus YGR252W, strain gcn5, stronger effect = lower value 1.03 | locus YHR013C, strain ard1, stronger effect = lower value 0.963 | locus YHR027C, strain rpn1, stronger effect = lower value 0.935 | locus YHR030C, strain SLT2, stronger effect = lower value 0.963 and 0.867 | locus YHR079C, strain IRE1 (second series), stronger effect = lower value 0.981 | locus YHR094C, strain hxt1, stronger effect = lower value 1 | locus YHR129C, strain ARP1, stronger effect = lower value 0.988 | locus YHR142W, strain chs7, stronger effect = lower value 0.93 | locus YHR200W, strain rpn10, stronger effect = lower value 0.962 | locus YIL066C, strain RNR3, stronger effect = lower value 0.972 | locus YIL073C, strain SPO22, stronger effect = lower value 0.992 | locus YIL125W, strain kgd1, stronger effect = lower value 0.962 | locus YIR030C, strain dcg1, stronger effect = lower value 0.972 | locus YJL092W, strain hpr5, stronger effect = lower value 0.934 | locus YJL095W, strain BCK1 (second series), stronger effect = lower value 0.931 | locus YJL095W, strain BCK1, stronger effect = lower value 0.949 and 0.923 | locus YJL115W, strain asf1, stronger effect = lower value 0.938 | locus YJL129C, strain trk1, stronger effect = lower value 0.967 | locus YJL134W, strain LCB3, stronger effect = lower value 0.967 | locus YJL154C, strain vps35, stronger effect = lower value 0.933 | locus YJL166W, strain qcr8, stronger effect = lower value 0.92 | locus YJL168C, strain set2, stronger effect = lower value 0.955 | locus YJL187C, strain SWE1 (second series), stronger effect = lower value 0.957 | locus YJL187C, strain SWE1, stronger effect = lower value 0.946
active: locus YAL021C, strain ccr4, stronger effect = lower value 0.905 | locus YDR137W, strain rgp1, stronger effect = lower value 0.683 | locus YDR159W, strain sac3, stronger effect = lower value 0.802 | locus YDR334W, strain swr1, stronger effect = lower value 0.884 | locus YFR010W, strain ubp6, stronger effect = lower value 0.896 | locus YHR079C, strain IRE1, stronger effect = lower value 0.774 | locus YJL164C, strain tpk1, stronger effect = lower value 0.913
